Screens from PubChem BioAssay.
DT40 TDP1 CPT: DT40-hTDP1 cell growth loss with CPT; chicken DT40 Tdp1-/-;hTDP1 cells + 20 nM CPT, ATP luminescence, 48 h; Potency, µM (titrated, usually from 46.2 µM), usual class: inhibitors; actives 12% (n = 420,000); also: nearly all actives have a fitted effect of over 55% in size
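Chicken DT40 Tdp1-/- cells stably complemented with human TDP1 were seeded at 400 cells/well in medium containing 20 nM camptothecin, exposed to pin-transferred compounds, and grown at 37 °C for at least 48 hr. Viability was read as ATP luminescence.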
HT1080-NT tox: kills 2HG-producing HT-1080-NT fibrosarcoma cells; HT-1080-NT fibrosarcoma viability, CellTiter-Glo ATP luminescence, 48 h; Potency, µM (top dose mostly 46.1 µM), usual class: cytotoxic; actives 1.6% (n = 360,000); AID 686970;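 also: NT is the 2HG producing partner of a matched IDH1 knockdown line; nearly all actives have a fitted effect of over 55% in size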
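Viability by CellTiter-Glo luminescence after 48 h compound exposure at 37C of HT-1080-NT cells (750/well, RPMI, 5% FBS). % activity scaled between DMSO wells and medium-only wells, then curve-fitted and categorized by curve class.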
HT1080 IDH1KD tx: toxicity to HT-1080 IDH1 knockdown cells (counter line); HT-1080 IDH1 knockdown viability, ATP luminescence, 48 h; Potency, µM (series often up to 46.1 µM), hits mostly cytotoxic; actives 2% (n = 360,000); AID 686971
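Viability of IDH1-knockdown HT-1080 fibrosarcoma cells was assessed by CellTiter-Glo after 48 h at 37 °C with titrated compound; concentration-effect curves were classified by fit quality and response size.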
DT40 TDP1 no CPT: qHTS for Inhibitors of human tyrosyl-DNA phosphodiesterase 1 (TDP1): qHTS in cells in absence of CPT. DT40 Tdp1-/- hTDP1 cells, no CPT, ATP luminescence, 48 h. Potency, µM (titrated, usually from 46.2 µM), usual class: inhibitors. actives 15% (n = 420,000); also: nearly all actives have a fitted effect of over 55% in size
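DT40 Tdp1-/-;hTDP1 cells, no CPT (DMSO vehicle only), 400 cells/well; compounds pin-transferred; ≥48 hr, 37 °C; CellTiter-Glo 30 min RT dark, luminescence read.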
IL-1B inflam inh: inflammasome signaling inhibition, IL-1 beta readout; THP-1 LPS/ATP IL-1B secretion, AlphaLISA, 16 h; active compounds read low; activity change, % at 57.5 µM; actives 4.7% (n = 360,000); in the data active = activity change below about -50%; inconclusive = mostly about -30% to -49%
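THP-1 cells pretreated 1 hr with compounds (up to 57.5 uM final), then stimulated with LPS (250 ng/mL final) plus ATP (1.25 mM final); secreted IL-1B measured by AlphaLISA after 16 hr, decreased signal indicating inhibition.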
Numbers stand for hits; [ ] = dose if it differs, or a comment. Rows were chosen to be rich in hits. Some 19% of all compounds tested hit in one or more screens of this group. Unless noted, calls follow the shape of the dose curve; as a rule, active = well fitted curve in the direction sought with a large enough effect; inconclusive = small, poorly fitted or top-dose-only effect, or another doubt; inactive = no such curve, though single readings can be large; an effect the other way counts as inactive or inconclusive.

Cc1cc2ccccc2cc1CN1CCOCC1 was read as DT40 TDP1 CPT inactive, HT1080-NT tox inactive, HT1080 IDH1KD tx inactive, DT40 TDP1 no CPT inactive and IL-1B inflam inh inactive.
CCC(=O)NC(=S)NNC(=O)c1ccc(NC(=O)c2ccccc2)cc1 was read as DT40 TDP1 CPT 5.8µM, HT1080-NT tox inactive, HT1080 IDH1KD tx inactive, DT40 TDP1 no CPT 7.3µM and IL-1B inflam inh inactive.
Screening COCC(=O)Nc1cc(C(=O)N2CCCC(C(N)=O)C2)cc2nc(-c3ccccc3)n(C)c12 (centres undefined) returned DT40 TDP1 CPT inactive and DT40 TDP1 no CPT inactive.
CCN(CC)C(=O)c1cc2c(=O)n3cccc(C)c3nc2s1 was read as DT40 TDP1 CPT inactive, HT1080-NT tox inactive, HT1080 IDH1KD tx inactive, DT40 TDP1 no CPT inactive and IL-1B inflam inh inactive.
Screening Cc1ccc(Cl)cc1NC(=O)Cn1c(=O)n(CCC(=O)NCc2ccc3c(c2)OCO3)c(=O)c2sccc21 returned DT40 TDP1 CPT inactive and DT40 TDP1 no CPT inactive.
`COCCNC(=O)c1ccc2c(=O)n(CCc3ccccc3)c(SCC(=O)CC(=O)OC)nc2c1` gave DT40 TDP1 CPT inconclusive and DT40 TDP1 no CPT 21µM.
For COC(=O)c1ccc(C2NC(=O)c3c(sc(C)c3C)N2)cc1 (centres undefined) the results were DT40 TDP1 CPT inactive, HT1080-NT tox inactive, HT1080 IDH1KD tx inactive, DT40 TDP1 no CPT inactive and IL-1B inflam inh inactive.
`Cc1cc(S(=O)(=O)NCc2ccccc2)ccc1OCC(=O)NCc1ccccn1` gave DT40 TDP1 CPT inactive, HT1080-NT tox inactive, HT1080 IDH1KD tx inactive, DT40 TDP1 no CPT inactive and IL-1B inflam inh inactive.
Screening Cc1ccc(NNC(=O)c2ccno2)cc1Cl returned DT40 TDP1 CPT inconclusive, HT1080-NT tox inconclusive, HT1080 IDH1KD tx 3.66µM, DT40 TDP1 no CPT 10.3µM and IL-1B inflam inh inactive.
`O=C(NC(=S)N1CCN(c2ccc(F)cc2)CC1)C12CC3CC(CC(C3)C1)C2` gave DT40 TDP1 CPT inconclusive, HT1080-NT tox inactive, HT1080 IDH1KD tx inactive, DT40 TDP1 no CPT inconclusive and IL-1B inflam inh inactive.
For O=C(CSCc1ccc(F)cc1)N1CCc2c([nH]c3ccccc23)C1c1ccc(F)cc1 (centres undefined) the results were DT40 TDP1 CPT 18µM and DT40 TDP1 no CPT 18µM.
Screening CC(=O)c1sc(NC(=O)CCS(=O)(=O)c2ccc(C)cc2)nc1C returned DT40 TDP1 CPT 9.2µM, HT1080-NT tox inactive, HT1080 IDH1KD tx inactive, DT40 TDP1 no CPT 18µM and IL-1B inflam inh -107.
For CN(C)CCCN(C(=O)/C=C/c1cccs1)c1nc2c(F)cccc2s1 the results were DT40 TDP1 CPT 20.6µM, HT1080-NT tox inconclusive, HT1080 IDH1KD tx inconclusive, DT40 TDP1 no CPT 20.6µM and IL-1B inflam inh -105.4.
Screening Cc1cc(Br)c2c(c1)[C@](O)(c1cn(C)c3ccccc13)C(=O)N2C returned DT40 TDP1 CPT 16µM, HT1080-NT tox inconclusive, HT1080 IDH1KD tx inconclusive, DT40 TDP1 no CPT 23µM and IL-1B inflam inh inactive.
`CCOc1ccc(S(=O)(=O)N2CCOCC2)cc1NC(=O)Cc1c(F)cccc1Cl` gave DT40 TDP1 CPT inconclusive, HT1080-NT tox inactive, HT1080 IDH1KD tx inactive, DT40 TDP1 no CPT inactive and IL-1B inflam inh inactive.
`COc1ccc(C2C(C(=O)c3cccs3)=C(O)C(=O)N2CCN2CCOCC2)c(OC)c1` (centres undefined) gave DT40 TDP1 CPT inactive, HT1080-NT tox inactive, HT1080 IDH1KD tx inactive, DT40 TDP1 no CPT inactive and IL-1B inflam inh inactive.
COc1ccccc1C(CNc1nc(C(F)(F)F)nc2ccccc12)N(C)C (centres undefined) was read as DT40 TDP1 CPT inconclusive, HT1080-NT tox inactive, HT1080 IDH1KD tx inactive, DT40 TDP1 no CPT 20.6µM and IL-1B inflam inh inactive.
`Cc1cc(NC(=O)CCS(=O)(=O)c2cc3c4c(c2)CCN4C(=O)CC3)ccc1Br` gave DT40 TDP1 CPT inactive and DT40 TDP1 no CPT inactive.
`O=C(Nc1ccc(S(=O)(=O)N2CCCCC2c2cccnc2)cc1)c1c(F)cccc1F` (centres undefined) gave DT40 TDP1 CPT inconclusive, HT1080-NT tox inactive, HT1080 IDH1KD tx inactive, DT40 TDP1 no CPT inconclusive and IL-1B inflam inh inactive.
For C=C1C(=O)OC2C[C@@]3(C)CCCC(=C)[C@@H]3CC12 (some centres undefined) the results were DT40 TDP1 CPT 27µM and DT40 TDP1 no CPT 24µM.
